This is an account of results in the supplement of paper PMC10849652.

Targets with a hit are over-represented here; the source holds about 8,800 in all. About 0.5% of all pairs of compound and target were hits. A number with no mark means an inactive call.

UniProt P78406, sequence (P78406 whole entry, looked up): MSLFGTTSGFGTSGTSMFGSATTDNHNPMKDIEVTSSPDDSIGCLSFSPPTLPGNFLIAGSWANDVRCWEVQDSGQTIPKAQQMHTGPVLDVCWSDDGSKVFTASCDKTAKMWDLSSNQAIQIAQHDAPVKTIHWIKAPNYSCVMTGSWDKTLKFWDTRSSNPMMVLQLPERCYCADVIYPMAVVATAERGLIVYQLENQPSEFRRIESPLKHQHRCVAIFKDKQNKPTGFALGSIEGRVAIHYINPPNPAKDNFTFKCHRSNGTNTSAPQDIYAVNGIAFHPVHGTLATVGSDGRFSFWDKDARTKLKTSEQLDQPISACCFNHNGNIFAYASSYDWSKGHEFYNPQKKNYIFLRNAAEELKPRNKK
UniProt P60059, sequence (P60059 whole entry, looked up): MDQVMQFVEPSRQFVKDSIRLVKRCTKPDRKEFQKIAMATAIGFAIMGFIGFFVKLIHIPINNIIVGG
UniProt P04844, sequence (P04844 whole entry, looked up): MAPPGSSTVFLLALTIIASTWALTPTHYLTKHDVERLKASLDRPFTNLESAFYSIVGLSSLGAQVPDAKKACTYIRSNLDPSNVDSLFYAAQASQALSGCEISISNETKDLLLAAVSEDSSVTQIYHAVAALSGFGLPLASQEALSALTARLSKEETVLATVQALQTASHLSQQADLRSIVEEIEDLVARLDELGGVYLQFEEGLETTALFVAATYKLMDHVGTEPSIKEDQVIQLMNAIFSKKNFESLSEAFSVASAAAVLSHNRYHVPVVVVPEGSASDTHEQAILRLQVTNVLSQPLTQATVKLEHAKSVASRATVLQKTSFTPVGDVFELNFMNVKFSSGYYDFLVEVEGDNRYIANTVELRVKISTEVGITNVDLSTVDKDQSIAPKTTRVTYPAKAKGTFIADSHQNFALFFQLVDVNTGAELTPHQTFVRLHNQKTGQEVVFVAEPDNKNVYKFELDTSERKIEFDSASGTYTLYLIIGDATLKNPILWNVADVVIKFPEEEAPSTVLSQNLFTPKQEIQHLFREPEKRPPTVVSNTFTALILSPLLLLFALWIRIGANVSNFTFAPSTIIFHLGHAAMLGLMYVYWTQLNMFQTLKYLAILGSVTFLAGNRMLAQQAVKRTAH
UniProt Q9BRS2, sequence (Q9BRS2 whole entry, looked up): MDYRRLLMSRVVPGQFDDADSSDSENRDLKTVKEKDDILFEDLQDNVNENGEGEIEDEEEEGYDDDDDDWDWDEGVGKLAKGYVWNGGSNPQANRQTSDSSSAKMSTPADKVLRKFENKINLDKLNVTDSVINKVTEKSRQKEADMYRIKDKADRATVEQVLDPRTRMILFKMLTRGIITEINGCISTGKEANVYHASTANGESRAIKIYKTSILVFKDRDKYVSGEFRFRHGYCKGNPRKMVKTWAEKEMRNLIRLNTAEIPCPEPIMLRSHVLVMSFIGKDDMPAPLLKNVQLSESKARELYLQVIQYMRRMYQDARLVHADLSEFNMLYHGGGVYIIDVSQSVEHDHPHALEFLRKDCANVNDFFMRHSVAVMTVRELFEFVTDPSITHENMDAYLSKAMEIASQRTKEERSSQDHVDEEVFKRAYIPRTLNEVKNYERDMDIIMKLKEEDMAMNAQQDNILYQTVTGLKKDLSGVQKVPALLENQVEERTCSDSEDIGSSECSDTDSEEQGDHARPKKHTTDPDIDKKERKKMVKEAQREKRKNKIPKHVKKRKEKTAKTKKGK
UniProt Q9P0K7, sequence (Q9P0K7 whole entry, looked up): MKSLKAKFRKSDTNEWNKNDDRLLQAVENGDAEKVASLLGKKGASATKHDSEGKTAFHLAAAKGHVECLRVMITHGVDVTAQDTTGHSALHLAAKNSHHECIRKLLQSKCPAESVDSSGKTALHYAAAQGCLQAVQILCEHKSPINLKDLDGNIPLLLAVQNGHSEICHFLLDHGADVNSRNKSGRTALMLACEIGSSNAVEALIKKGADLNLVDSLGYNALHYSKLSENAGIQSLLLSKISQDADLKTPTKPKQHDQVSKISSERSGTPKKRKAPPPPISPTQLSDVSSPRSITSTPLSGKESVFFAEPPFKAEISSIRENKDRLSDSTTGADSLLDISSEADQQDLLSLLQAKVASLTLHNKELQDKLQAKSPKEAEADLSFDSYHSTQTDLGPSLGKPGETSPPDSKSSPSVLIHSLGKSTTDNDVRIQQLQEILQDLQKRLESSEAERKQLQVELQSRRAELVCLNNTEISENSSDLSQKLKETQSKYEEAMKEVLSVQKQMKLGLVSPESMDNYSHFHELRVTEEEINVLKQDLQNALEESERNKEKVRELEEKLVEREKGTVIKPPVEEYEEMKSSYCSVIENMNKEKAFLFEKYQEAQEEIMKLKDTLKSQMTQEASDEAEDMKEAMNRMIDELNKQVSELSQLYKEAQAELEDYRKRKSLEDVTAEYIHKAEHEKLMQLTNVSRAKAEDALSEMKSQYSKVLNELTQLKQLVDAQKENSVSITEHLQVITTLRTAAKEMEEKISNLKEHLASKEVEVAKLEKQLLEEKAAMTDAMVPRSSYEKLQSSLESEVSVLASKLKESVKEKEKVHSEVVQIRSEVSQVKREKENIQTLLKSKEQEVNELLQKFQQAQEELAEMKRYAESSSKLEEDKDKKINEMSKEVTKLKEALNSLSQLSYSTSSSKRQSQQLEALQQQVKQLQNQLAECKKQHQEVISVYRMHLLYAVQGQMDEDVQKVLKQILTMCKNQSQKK
UniProt O14730, sequence (O14730 whole entry, looked up): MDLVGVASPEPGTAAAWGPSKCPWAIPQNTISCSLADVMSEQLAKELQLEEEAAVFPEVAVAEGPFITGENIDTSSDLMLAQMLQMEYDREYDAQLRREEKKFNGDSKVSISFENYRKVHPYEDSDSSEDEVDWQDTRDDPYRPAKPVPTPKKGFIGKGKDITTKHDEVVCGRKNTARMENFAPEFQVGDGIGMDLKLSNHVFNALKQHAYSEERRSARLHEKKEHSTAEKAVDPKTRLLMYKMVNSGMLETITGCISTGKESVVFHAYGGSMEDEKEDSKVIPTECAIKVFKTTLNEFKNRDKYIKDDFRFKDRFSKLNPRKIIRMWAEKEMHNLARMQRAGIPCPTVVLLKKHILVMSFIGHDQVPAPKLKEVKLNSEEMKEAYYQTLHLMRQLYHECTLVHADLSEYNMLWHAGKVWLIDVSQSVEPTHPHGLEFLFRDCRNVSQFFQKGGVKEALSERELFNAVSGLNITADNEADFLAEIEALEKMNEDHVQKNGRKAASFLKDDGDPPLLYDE
UniProt Q6NUQ1, sequence (Q6NUQ1 whole entry, looked up): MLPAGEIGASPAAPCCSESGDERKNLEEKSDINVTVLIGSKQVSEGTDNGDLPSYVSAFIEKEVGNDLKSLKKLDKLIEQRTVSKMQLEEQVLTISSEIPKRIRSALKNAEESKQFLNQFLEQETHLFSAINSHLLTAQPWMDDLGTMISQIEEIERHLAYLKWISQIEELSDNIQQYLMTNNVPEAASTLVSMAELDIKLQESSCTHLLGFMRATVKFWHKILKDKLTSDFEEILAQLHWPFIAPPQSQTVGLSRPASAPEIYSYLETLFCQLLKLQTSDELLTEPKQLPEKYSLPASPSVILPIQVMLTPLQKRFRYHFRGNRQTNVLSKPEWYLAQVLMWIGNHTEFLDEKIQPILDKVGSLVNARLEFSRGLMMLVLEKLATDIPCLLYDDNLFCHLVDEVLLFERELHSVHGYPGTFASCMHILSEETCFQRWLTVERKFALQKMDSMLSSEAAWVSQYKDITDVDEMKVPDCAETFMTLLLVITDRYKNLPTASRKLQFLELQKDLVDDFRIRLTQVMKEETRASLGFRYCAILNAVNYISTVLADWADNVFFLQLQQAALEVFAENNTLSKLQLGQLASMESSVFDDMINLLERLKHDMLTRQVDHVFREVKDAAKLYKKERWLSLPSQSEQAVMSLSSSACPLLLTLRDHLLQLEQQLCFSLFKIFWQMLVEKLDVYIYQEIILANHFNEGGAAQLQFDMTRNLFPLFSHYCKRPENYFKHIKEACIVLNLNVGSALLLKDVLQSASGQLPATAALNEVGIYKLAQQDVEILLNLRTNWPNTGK
UniProt Q00765, sequence (Q00765 whole entry, looked up): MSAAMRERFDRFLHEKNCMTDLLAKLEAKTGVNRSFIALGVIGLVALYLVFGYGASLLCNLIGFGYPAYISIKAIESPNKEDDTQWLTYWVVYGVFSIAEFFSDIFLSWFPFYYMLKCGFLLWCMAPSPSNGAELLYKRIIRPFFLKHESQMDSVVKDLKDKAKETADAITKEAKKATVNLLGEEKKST
UniProt Q9UL25, sequence (Q9UL25 whole entry, looked up): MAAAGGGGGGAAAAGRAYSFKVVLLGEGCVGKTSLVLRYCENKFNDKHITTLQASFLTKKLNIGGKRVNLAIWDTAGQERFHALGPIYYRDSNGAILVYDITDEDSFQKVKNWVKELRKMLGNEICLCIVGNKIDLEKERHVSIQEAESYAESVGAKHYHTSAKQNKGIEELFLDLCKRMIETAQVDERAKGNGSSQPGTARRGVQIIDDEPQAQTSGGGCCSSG
UniProt Q9H0U4, sequence (Q9H0U4 whole entry, looked up): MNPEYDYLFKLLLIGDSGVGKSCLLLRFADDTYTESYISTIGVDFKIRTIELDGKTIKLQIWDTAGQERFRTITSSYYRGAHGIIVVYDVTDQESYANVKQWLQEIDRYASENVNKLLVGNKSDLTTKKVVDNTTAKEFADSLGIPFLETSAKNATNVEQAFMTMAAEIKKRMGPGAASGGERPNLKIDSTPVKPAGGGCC
UniProt Q96EE3, sequence (Q96EE3 whole entry, looked up): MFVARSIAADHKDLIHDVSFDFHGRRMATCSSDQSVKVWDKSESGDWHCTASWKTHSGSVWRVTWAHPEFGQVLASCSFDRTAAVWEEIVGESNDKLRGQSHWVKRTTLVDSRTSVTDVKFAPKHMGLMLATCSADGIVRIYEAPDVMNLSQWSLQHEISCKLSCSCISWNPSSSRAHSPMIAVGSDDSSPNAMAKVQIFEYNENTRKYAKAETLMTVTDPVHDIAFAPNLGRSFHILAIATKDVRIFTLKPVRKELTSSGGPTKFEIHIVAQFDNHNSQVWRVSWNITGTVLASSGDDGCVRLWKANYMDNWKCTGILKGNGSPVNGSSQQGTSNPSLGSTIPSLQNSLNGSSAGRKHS

Compound in the test: COc1cc(Nc2ncc3c(n2)-c2ccc(Cl)cc2C(c2c(F)cccc2OC)=NC3)ccc1C(=O)O [alisertib]
Briefly: log2 fold change, soluble protein after heating vs DMSO (PISA); higher = thermal stabilisation; K562 lysate, 10 uM; active = over 0.2 and 3.5 SD of the protein, either way, in both replicates (recomputed). An outline of the steps:
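Quantification was by TMTpro 16plex LC-MS/MS with equalised channel sums, applied to the supernatant after 21,000xg for 90 min. Samples were crude K562 extract at 1 mg/mL protein in PBS pH 7.4 with 1 mM MgCl2, treated with 10 μM compound for 30 min, heated for 3 min across 48°C-58°C, pooled and brought to 0.5% NP-40 at 4°C. Values are log-two fold changes in thermal stability relative to solvent controls, from duplicates.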
For RAB21 (UniProt Q9UL25), the log2 fold change is 0.015.

Turning to RPS6KA5 (UniProt O75582), the log2 fold change was 0.041.

As for RPS26P11 (UniProt Q5JNZ5), the log2 fold change was -0.006.

Regarding SATB2 (UniProt Q9UPW6), the log2 fold change was 0.024.

Consider RAPGEF2, A0A2R8YGD3, for which the log2 fold change was 0.007.

RPN2 (UniProt P04844): the log2 fold change was -0.008.

With RAI14 isoform 2 (UniProt Q9P0K7), the log2 fold change is -0.018.

Turning to RPS18 (UniProt P62269), the log2 fold change is 0.013.

Regarding ROCK1 (UniProt Q13464), the log2 fold change is -0.045.

Take RPTOR (UniProt Q8N122): the log2 fold change was -0.012.

For RAB1B (UniProt Q9H0U4), the log2 fold change was 0.047.

With RIOK1 (UniProt Q9BRS2), the log2 fold change is 0.01.

RAE1 (UniProt P78406): the log2 fold change is -0.015.

Turning to REEP5 (UniProt Q00765), the log2 fold change is -0.009.

For RPLP0P6 (UniProt Q8NHW5), the log2 fold change was 0.004.

On to SCCPDH (UniProt Q8NBX0), for which the log2 fold change is -0.011.

With RINT1 (UniProt Q6NUQ1), the log2 fold change is -0.086.

For the target SEC61G (UniProt P60059), the log2 fold change was 0.053.

Regarding SEH1L isoform 1 (UniProt Q96EE3), the log2 fold change was 0.001.

For the target RAD50 isoform 2 (UniProt Q92878), the log2 fold change is 0.002.

With RIOK3 (UniProt O14730), the log2 fold change is -0.006.

In the case of SEC13 isoform 3 (UniProt P55735), the log2 fold change was 0.02.

Consider RAC2 (UniProt P15153), for which the log2 fold change is 0.051.
